Source: PubChem BioAssay AID493221 (Johns Hopkins Ion Channel Center, 2011)
Out of some 2,400 compounds screened, about 1,700 (71%) were called active.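 Rule for the calls: active = choline transporter activity left, mean of duplicates at 10 µM, below buffer-only control mean minus 3 SD; inactive = the rest.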 So high a share suggests a set chosen from earlier hits. Only a sample is shown.

What follows are compounds tested against High affinity choline transporter 1 (Homo sapiens) (UniProt Q9GZV3) (assay: CHT inhibitors, confirmation, cell-based, membrane potential dye, duplicate (AID 493221)). Conditions: CHT-expressing cells, at 10 µM, LV-to-AA substituted CHT, HEK293 cells.
High affinity choline transporter 1 (Homo sapiens), sequence (Q9GZV3 whole entry, looked up): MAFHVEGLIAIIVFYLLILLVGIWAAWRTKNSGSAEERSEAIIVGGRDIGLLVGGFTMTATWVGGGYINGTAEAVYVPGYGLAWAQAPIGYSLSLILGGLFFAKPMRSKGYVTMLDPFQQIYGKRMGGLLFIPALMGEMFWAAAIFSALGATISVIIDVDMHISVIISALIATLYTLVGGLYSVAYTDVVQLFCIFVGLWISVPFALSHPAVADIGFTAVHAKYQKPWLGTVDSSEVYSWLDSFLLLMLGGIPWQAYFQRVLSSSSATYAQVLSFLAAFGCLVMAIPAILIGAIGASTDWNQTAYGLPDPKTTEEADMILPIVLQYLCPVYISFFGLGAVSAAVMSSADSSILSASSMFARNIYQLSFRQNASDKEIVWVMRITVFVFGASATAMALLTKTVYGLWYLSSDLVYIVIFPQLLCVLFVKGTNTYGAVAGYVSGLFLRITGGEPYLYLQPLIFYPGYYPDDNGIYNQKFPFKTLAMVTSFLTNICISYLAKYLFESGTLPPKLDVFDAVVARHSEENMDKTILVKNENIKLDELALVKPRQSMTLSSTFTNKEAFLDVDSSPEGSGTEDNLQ

CHT activity remaining % of control (stronger effect = lower value), inactive:
Cc1nn(CC(=O)NCC2CCCO2)c(=O)c2cc3ccccc3n12 (stereo not drawn)
COc1ccc(S(=O)(=O)N2CCN(C(=O)NC3CCCCC3)CC2)cc1
CC1(C)SC2C(NC(=O)COc3ccccc3)C(=O)N2C1C(=O)O (stereo not drawn)
FC(F)(F)c1cccc(NC(=S)Nc2cccc(Cl)c2)c1
O=S(=O)(c1cccc(-c2nnc(SC(F)F)n2-c2ccccc2)c1)N1CCCCC1
COC(=O)c1ccccc1NC(=O)Cn1nc(C(F)(F)F)c2c1CCC2
CC(=O)Nc1nc2c(s1)C(=O)NCC(C)(C)C2
CC1CCN(C(=O)CN(c2ccc(Oc3ccccc3)cc2)S(C)(=O)=O)CC1
CCCCn1c(SCC(=O)NCC2CCCO2)nc2ccc(N3CCOCC3)cc2c1=O (stereo not drawn)
Cc1ccccc1-n1nnc2c(=O)oc3ccccc3c21
CC1CN(S(=O)(=O)c2ccc(C(=O)NN3CCN(C)CC3)cc2)CC(C)O1 (stereo not drawn)
C=CCn1c(SCc2ccc(C(=O)NCCO)cc2)nc2ccccc2c1=O
CC(C)CCn1c(CN(C)Cc2ccccc2)nc2c1c(=O)n(C)c(=O)n2C
CCNC(=O)CC1C(=O)N(c2ccc(F)cc2)C(=O)N1CCc1sccc1C (stereo not drawn)
COC(=O)CN1C(C)=Nc2ccc(Br)cc2C1c1ccccc1 (stereo not drawn)
O=S(=O)(Nc1ccc(Cl)cn1)c1cnc(Cl)c(Br)c1
COc1ccc(N2C(=O)CNC2=S)cc1

CHT activity remaining % of control (stronger effect = lower value), active:
CCc1ccc2c(c1)C1(NN=C(c3ccccc3)S1)C(=O)N2 (stereo not drawn) 54.3%
O=C(c1cccs1)C1C(c2ccc(Br)cc2)NC(=S)NC1(O)C(F)(F)F (stereo not drawn) 54.2%
O=C(O)CC1=C(Nc2ccccc2)C(=O)N(c2ccccc2)C1c1ccc(Cl)cc1 (stereo not drawn) 26.7%
CCOc1ccc(/C=C2\SC(=S)N(NC(=O)c3ccncc3)C2=O)cc1OC 69.4%
CN(Cc1ccccc1)CC(O)COc1ccc(CNCc2cc3ccccc3s2)cc1 (stereo not drawn) 53.6%
O=C(Nc1ccn(Cc2ccccc2)n1)c1n[nH]c([N+](=O)[O-])c1Cl 48.6%
Cn1c2ccccc2c(=O)c2c(O)cccc21 65.5%
Cc1cc(OC(C)C(=O)Nc2ccc(S(=O)(=O)Nc3onc(C)c3C)cc2)cc(C)c1Cl (stereo not drawn) 57.7%
Oc1c(Cl)cc(Cl)c(Cl)c1Cc1c(O)c(Cl)cc(Cl)c1Cl 10.1%
COc1ccc(OCC(=O)OCCN(C)C)cc1 11.5%
O=C(O)c1ccc(N/N=C/c2cn(-c3ccccc3)nc2-c2cccs2)cc1 65.1%
CCOCCCN(C)C1CCN(C(=O)c2oc3ccccc3c2NC(=O)COc2cccc(C)c2)CC1 44.8%
CCOC(=O)N1CCN(C(=O)C2CCN(c3ncnc4c3sc3cccc(F)c34)CC2)CC1 68.8%
COc1cccc(-c2nn(-c3ccccc3)cc2/C=C(\C#N)C(=O)NCCCn2ccnc2)c1 28.8%
O=C(O)c1ccc(/C=C2\SC(=S)N(NC(=O)c3ccc(Br)cc3)C2=O)cc1 41.7%
CCOC(=O)C1(CCOC)CCN(Cc2ccc(C(=O)OC)cc2)CC1 71%
C/C(=N/NC(=O)c1cc(Cl)ccc1O)C12CC3CC(CC(C3)C1)C2 46.3%
O=C(OCC(=O)c1c[nH]c2ccccc12)c1cccc(O)c1 56%
Cc1cccc(C)c1NC(=O)c1ccc(CN2CCc3ccccc3C2)cc1 53.4%
C/C(=N\Nc1nc2ccccc2[nH]1)c1cccs1 19.1%
COc1ccc(/C=C2/SC(=O)N(CCCCCC(=O)Nc3ccccc3C(=O)O)C2=S)cc1 29.7%
CC1CCCC(NC(=O)c2cccc(N3CCCC3=O)c2)C1C (stereo not drawn) 45.1%
O=S(=O)(Cc1cc(Cl)nc(-c2cccnc2)n1)c1ccccc1 60.6%
CC(C)(C)NC(=O)NC(=O)CN1CCC(Cc2ccccc2)CC1 43.5%
CN(C)c1ccc(Nc2c3c4c(cccc4n(C)c2=O)C(=O)c2ccccc2-3)cc1 42.1%
COc1ccc(Cn2c(=O)sc3ccccc32)cc1OC 63.4%
Cc1cccnc1NC(=O)c1cccc(S(=O)(=O)N2CCN(c3ccc(F)cc3)CC2)c1 56.9%
CCC(C(=O)N1CCOCC1)n1c(C(=O)OC)cc2occc21 (stereo not drawn) 55%
Cc1ccc(NNC(=O)c2cccs2)cc1Cl 64.8%
CC(=O)N1CCN(S(=O)(=O)c2cccc(C(=O)NC3CCC(C)CC3)c2)CC1 (stereo not drawn) 70.5%
CNCC(O)c1ccc(O)c(O)c1 (stereo not drawn) 33.7%
COc1ccc(C(=O)NNC(=S)NC(=O)c2ccccc2)cc1 59.6%
Cc1ccc(C(=O)NC2CCCC(C)C2C)cc1S(=O)(=O)N1CCCCC1 (stereo not drawn) 43.5%
CC(=O)OCCOCn1cnn2c(=O)c(Br)c(C)nc12 37.2%
COc1ccc(C(=O)NC(Cc2ccc(OC(=O)c3ccc(OC)cc3)cc2)C(=O)O)cc1 (stereo not drawn) 18.8%
Cc1ccc2nc(Nc3ccccc3)cc(C)c2c1 49.7%
COc1ccc(-n2nnnc2CNC(=O)c2ccc3ccccc3c2)cc1 56.6%
CCCn1c2ccccc2c2cnn(CC(=O)NCCCN3CCCCC3CC)c(=O)c21 (stereo not drawn) 36.8%
CC(NC(=O)c1ccc(N2CCNCC2)c([N+](=O)[O-])c1)C12CC3CC(CC(C3)C1)C2 (stereo not drawn) 52.3%
Cc1cccc(-c2nc3ccc(C(=O)NCCN4CCN(C)CC4)cc3nc2-c2cccc(C)c2)c1 40%
Cc1ccc(S(=O)(=O)/N=C(/NC(=S)Nc2c(C)n(C)n(-c3ccccc3)c2=O)c2ccccc2)cc1 39.1%
CCn1c(SCCC(C)C)nnc1-c1c[nH]c2ccccc12 67.1%
O=C1/C(=C/c2ccc(F)cc2)SC(=S)N1NS(=O)(=O)c1ccccc1 71.2%
C/C(=N\N=C(N)N)c1ccc(Cl)cc1 12.2%
Cc1c(C(=O)OC(C)C)sc(NC(=O)c2cccnc2)c1C#N 61.9%
Cc1cc(NS(=O)(=O)c2ccc(NC(=O)C(C)Oc3cccc(C)c3C)cc2)nc(C)n1 (stereo not drawn) 13.3%
